Test results reported in paper PMC8384837, “Expanding the binding specificity for RNA recognition by a PUF domain”.
Substitutions are numbered along the chain they refer to.

Columns and labels:
Assay in all cases: yeast three-hybrid, YBZ-1, SC-Leu-His + 0.5 mM 3-AT, 4 days
Details in all cases: tags: N-Gal4 AD-HA kept; label: inside an RPR1-promoter hybrid RNA with tandem MS2 sites; ssRNA
PUM1 PUF domain R2-ARP = PUM1 PUF domain R2-ARP (Homo sapiens, UniProt Q14671 828-1176, N899A;Y900R;Q903P)
Outline: (§1)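 Repeat regions from input (SC-Leu) and selection (SC-Leu-His + 0.5 mM 3-AT) plates were PCR-amplified and Illumina-sequenced after four days of growth. The cells were strain YBZ-1 with a LexA–MS2 coat fusion and a HIS3 reporter, co-expressing Pumilio-1 PUF domain libraries and matching RNA elements from a centromeric plasmid. The interaction score is the log change in variant frequency from input to selection, taken in log2 with a pseudocount of 1 for absent variants.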

PUM1 PUF domain R1-KGN = PUM1 PUF domain R1-KGN (Homo sapiens, UniProt Q14671 828-1176, S863K;R864G;Q867N)
Outline: as §1

PUM1 PUF domain R7-NRR = PUM1 PUF domain R7-NRR (Homo sapiens, UniProt Q14671 828-1176, S1079N;N1080R;E1083R)
Outline: as §1

PUM1 PUF domain R6-LYG = target: T1, PUM1 PUF domain R6-LYG (Homo sapiens, UniProt Q14671 828-1176, N1043L;Q1047G)
T1 sequence: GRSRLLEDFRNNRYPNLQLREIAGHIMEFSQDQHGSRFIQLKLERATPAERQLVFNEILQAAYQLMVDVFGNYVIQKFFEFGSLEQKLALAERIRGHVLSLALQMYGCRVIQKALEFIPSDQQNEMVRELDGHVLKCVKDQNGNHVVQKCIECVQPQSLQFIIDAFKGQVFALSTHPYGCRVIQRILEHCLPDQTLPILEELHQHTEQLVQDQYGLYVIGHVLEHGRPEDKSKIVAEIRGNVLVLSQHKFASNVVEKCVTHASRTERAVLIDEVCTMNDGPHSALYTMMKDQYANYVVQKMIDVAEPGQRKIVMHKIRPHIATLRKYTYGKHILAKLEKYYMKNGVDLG
Outline: as §1

PUM1 PUF domain R5-DWV = PUM1 PUF domain R5-DWV (Homo sapiens, UniProt Q14671 828-1176, C1007D;R1008W;Q1011V)
Outline: as §1

PUM1 PUF domain R7-QFY = PUM1 PUF domain R7-QFY (Homo sapiens, UniProt Q14671 828-1176, S1079Q;N1080F;E1083Y)
Outline: as §1

PUM1 PUF domain R6-CFH = target: T2, PUM1 PUF domain R6-CFH (Homo sapiens, UniProt Q14671 828-1176, N1043C;Y1044F;Q1047H)
T2 sequence: T1 sequence with L216C, Y217F, G220H
Outline: as §1

For “GGCUAGAACUAGUGGAUCCCCCGGCGCCCGGCGGCUCGAGCCCGGGUAAGUGUAAAAAGUCUGCAUGCCGCCGGGCGCCAUGCCUGCAGGUCGACUCUAGAAAACAUG”, which binding signal (PUM1 PUF domain R2-ARP) is on record?
The binding signal was 4.42 log2 enrichment (interaction score).

For “GGCUAGAACUAGUGGAUCCCCCGGCGCCCGGCGGCUCGAGCCCGGGUAAGUGUAAAUUGUCUGCAUGCCGCCGGGCGCCAUGCCUGCAGGUCGACUCUAGAAAACAUG”, which binding signal (PUM1 PUF domain R1-KGN) is on record?
The binding signal was 4.31 log2 enrichment (interaction score).

How did the binding signal (PUM1 PUF domain R7-NRR) turn out when “GGCUAGAACUAGUGGAUCCCCCGGCGCCCGGCGGCUCGAGCCCGGGUAAGUCUAAAUAGUCUGCAUGCCGCCGGGCGCCAUGCCUGCAGGUCGACUCUAGAAAACAUG” was run?
Its binding signal is 4.05 log2 enrichment (interaction score).

Which binding signal (PUM1 PUF domain R6-LYG) does the source give for “GGCUAGAACUAGUGGAUCCCCCGGCGCCCGGCGGCUCGAGCCCGGGUAAGUGUAAAUAGUCUGCAUGCCGCCGGGCGCCAUGCCUGCAGGUCGACUCUAGAAAACAUG” here?
The binding signal was 4.49 log2 enrichment (interaction score).

And the binding signal (PUM1 PUF domain R5-DWV)?
The binding signal was 2.8 log2 enrichment (interaction score).

And the binding signal (PUM1 PUF domain R7-QFY)?
Its binding signal is 4.21 log2 enrichment (interaction score).

What about the binding signal (PUM1 PUF domain R6-CFH) of the same sequence?
Its binding signal is 2.76 log2 enrichment (interaction score).

With “GGCUAGAACUAGUGGAUCCCCCGGCGCCCGGCGGCUCGAGCCCGGGUAAGUGUGAAUAGUCUGCAUGCCGCCGGGCGCCAUGCCUGCAGGUCGACUCUAGAAAACAUG” as the sequence, how does the binding signal (PUM1 PUF domain R5-DWV) read?
The binding signal was 3.79 log2 enrichment (interaction score).

For “GGCUAGAACUAGUGGAUCCCCCGGCGCCCGGCGGCUCGAGCCCGGGUAAGUUUAAAUAGUCUGCAUGCCGCCGGGCGCCAUGCCUGCAGGUCGACUCUAGAAAACAUG”, which binding signal (PUM1 PUF domain R7-QFY) is on record?
The binding signal was 2.24 log2 enrichment (interaction score).

With “GGCUAGAACUAGUGGAUCCCCCGGCGCCCGGCGGCUCGAGCCCGGGUAAGUGAAAAUAGUCUGCAUGCCGCCGGGCGCCAUGCCUGCAGGUCGACUCUAGAAAACAUG” as the sequence, how does the binding signal (PUM1 PUF domain R6-CFH) read?
The binding signal was 4.34 log2 enrichment (interaction score).
